IL-1B inflam inh = blocks inflammasome-driven IL-1 beta release | THP-1 LPS/ATP IL-1B secretion, AlphaLISA, 16 h; stronger effect = lower value | activity change, % at 57.5 µM | actives 4.7% (n = 360,000) | AID 743279; in the data active = activity change below about -50%; inconclusive = mostly about -30% to -49%; note: % is set by controls: 0 for no effect and ±100 for the full control effect
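Secreted IL-1B measured by AlphaLISA bead assay after 16 h compound exposure of THP-1 cells; compounds (final up to 57.5 uM) added 1 h before LPS (250 ng/mL) and ATP (1.25 mM) stimulation; lower signal means less secretion.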
DT40 TDP1 CPT = growth inhibition of DT40 Tdp1-/-;hTDP1 cells with camptothecin (screen for TDP1 inhibitors); Potency, µM (top dose mostly 46.2 µM), without a hit: at the highest dose activity change, negative = growth inhibition, actives largely listed as inhibitors; AID 686979; chicken DT40 Tdp1-/-;hTDP1 cells + 20 nM CPT, ATP luminescence, 48 h; actives 12% (n = 420,000); note: potency is the fitted concentration of half-maximal effect; % is set by controls: 0 for no effect and ±100 for the full control effect; nearly all actives have a fitted effect of over 55% in size
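Chicken DT40 Tdp1-/- cells stably complemented with human TDP1 were seeded at 400 cells/well in medium containing 20 nM camptothecin, exposed to pin-transferred compounds, and grown at 37 °C for at least 48 hr. Viability was read as ATP luminescence.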
HepG2 tox = kills HepG2 cells in TGF-b inhibitor counter-screen; HepG2 CAGA-GFP viability, ATP luminescence, 18 h; Potency, µM (titrated, usually from 46.1 µM), for inactives: at the top dose activity change, negative = cytotoxicity, usual class: cytotoxic; actives 0.76% (n = 410,000); note: potency is the fitted concentration of half-maximal effect
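HepG2 CAGA-GFP cells (1000/well, DMEM with 1% FBS) received compound, then TGF-beta at 500 pg/mL final, and were incubated 18 hours at 37 degrees C. Viability was read by CellTiter-Glo luminescence. Media-only wells were set as complete cell-killing and DMSO as no toxicity.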
DT40 TDP1 no CPT = qHTS for Inhibitors of human tyrosyl-DNA phosphodiesterase 1 (TDP1): qHTS in cells in absence of CPT. DT40 Tdp1-/- hTDP1 cells, no CPT, ATP luminescence, 48 h. actives 15% (n = 420,000). Potency, µM (highest dose often 46.2 µM), inactives show at the highest dose activity change, negative = growth inhibition, usual class: inhibitors. AID 686978, 2013; note: potency is the fitted concentration of half-maximal effect; % is set by controls: 0 for no effect and ±100 for the full control effect; nearly all actives have a fitted effect of over 55% in size
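Chicken DT40 Tdp1-/- cells complemented with human TDP1, screened without camptothecin (DMSO vehicle only), 400 cells/well. Compounds pin-transferred, cells incubated at 37 °C for at least 48 hr. Growth read as ATP-dependent luminescence (CellTiter-Glo, 30 min at RT).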
TDP1 inh = inhibitors of human tyrosyl-DNA phosphodiesterase TDP1; Potency, µM (doses to about 130 µM), for the others: at the top dose activity change, negative = inhibition, actives largely listed as inhibitors; actives 0.28% (n = 350,000); AID 485290; Q9NUW8; recombinant TDP1, AlphaScreen DNA substrate cleavage; note: potency is the fitted concentration of half-maximal effect; % is set by controls: 0 for no effect and ±100 for the full control effect; nearly all actives have a fitted effect of over 40% in size
Target sequence (Q9NUW8 whole entry, looked up): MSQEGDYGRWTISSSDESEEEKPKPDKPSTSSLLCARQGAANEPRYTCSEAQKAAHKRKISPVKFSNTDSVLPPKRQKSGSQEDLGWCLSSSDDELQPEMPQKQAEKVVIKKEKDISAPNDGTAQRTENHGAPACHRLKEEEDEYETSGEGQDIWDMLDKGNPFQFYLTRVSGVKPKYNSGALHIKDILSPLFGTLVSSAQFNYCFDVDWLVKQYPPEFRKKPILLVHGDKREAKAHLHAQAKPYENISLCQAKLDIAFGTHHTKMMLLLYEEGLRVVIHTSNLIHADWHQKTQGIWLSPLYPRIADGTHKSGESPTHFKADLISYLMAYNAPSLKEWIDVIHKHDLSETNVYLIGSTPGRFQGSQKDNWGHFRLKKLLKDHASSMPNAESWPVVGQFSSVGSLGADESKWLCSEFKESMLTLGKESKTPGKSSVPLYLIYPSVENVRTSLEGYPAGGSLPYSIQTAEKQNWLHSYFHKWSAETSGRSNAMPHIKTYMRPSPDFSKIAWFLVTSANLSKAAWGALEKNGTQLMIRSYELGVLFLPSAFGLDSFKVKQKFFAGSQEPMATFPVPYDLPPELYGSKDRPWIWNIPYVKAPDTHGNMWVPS
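AlphaScreen read-out: signal falls as enzyme removes the 3' tyrosine-FITC from a 5'-biotinylated DNA oligo (15 nM, 5 min, RT). Enzyme was E. coli-made recombinant Tdp1 at 1 nM, exposed to compound for 15 min beforehand; beads 10 ug/ml, 10 min.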
TGFb inhibitor = inhibitors of TGF-b signaling. Potency, µM (doses to about 46.1 µM), without a hit: at the highest dose activity, negative = inhibition, usual class: inhibitors. AID 588855. actives 1.2% (n = 410,000). HepG2 CAGA-GFP TGF-b/SMAD3 reporter, GFP fluorescence, 18 h; TGF-beta stimulated, 500 pg/mL final; note: potency is the fitted concentration of half-maximal effect; % is set by controls: 0 for no effect and ±100 for the full control effect; nearly all actives have a fitted effect of over 65% in size
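HEPG2 CAGA-GFP reporter cells (1000/well, DMEM with 1% FBS) received compounds, then recombinant TGF-beta at 500 pg/mL final for 18 hours at 37 degrees C. Per-cell GFP summed per well was normalised to unstimulated and stimulated DMSO controls before curve fitting.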
* = called active by the depositor; ! = not confirmed by another sample; [ ] = dose if it differs, or a comment. In the library only some 19% were active in any assay of this set; here they are far more common. Unless noted, calls come from the whole dose curve; as a rule, active = well fitted curve in the direction sought with a large enough effect; inconclusive = small, poorly fitted or top-dose-only effect, or another doubt; inactive = no such curve, though single readings can be large; an effect the other way counts as inactive or inconclusive.

For CCOc1ccccc1Nc1nnc(SCC(=O)N2CCCC2)s1 the results were IL-1B inflam inh -14, DT40 TDP1 CPT -10%, HepG2 tox 2%, DT40 TDP1 no CPT -8%, TDP1 inh 2% and TGFb inhibitor -19%.
For CC(=O)Nc1cccc(-c2ccnc3c2CC(C(=O)Nc2cccc(Oc4ccccc4)c2)O3)c1 (centres undefined) the results were IL-1B inflam inh -8, DT40 TDP1 CPT inconclusive, HepG2 tox -25%, DT40 TDP1 no CPT inconclusive and TGFb inhibitor inconclusive.
Screening Cc1c(-c2nc(-c3ccc4c(c3)OCO4)no2)nnn1-c1ccc(C(C)C)cc1 returned DT40 TDP1 CPT inconclusive, HepG2 tox 9%, DT40 TDP1 no CPT inconclusive, TDP1 inh 5% and TGFb inhibitor 7%.
For CCOc1ccccc1CN1CCNC(=O)C1CC(=O)N(C)Cc1nonc1C (centres undefined) the results were IL-1B inflam inh -57*, DT40 TDP1 CPT inconclusive, HepG2 tox 0%, DT40 TDP1 no CPT 1%, TDP1 inh 3% and TGFb inhibitor inconclusive.
Screening COc1ccc(N2CCN(CC(=O)c3c(C)n(C)c4ccc(OC)cc34)CC2)cc1 returned DT40 TDP1 CPT 18µM*, HepG2 tox -23%, DT40 TDP1 no CPT 23µM* and TGFb inhibitor -3%.
For CCOc1cc(/C=C2\SC(=O)N(c3ccc(O)cc3)C2=O)ccc1O the results were IL-1B inflam inh inconclusive, DT40 TDP1 CPT inconclusive, HepG2 tox -70%, DT40 TDP1 no CPT inconclusive, TDP1 inh 6% and TGFb inhibitor inconclusive.
Screening Nc1cccc(-c2nc3ccc(C(=O)c4ccccc4)cc3[nH]2)c1 returned IL-1B inflam inh 49, DT40 TDP1 CPT 0.73µM*, HepG2 tox -31%, DT40 TDP1 no CPT 0.82µM* and TGFb inhibitor inconclusive.
O=c1[nH]c(C2CCN(S(=O)(=O)c3ccc(S(=O)(=O)NC4CC4)cc3)CC2)nc2c1nnn2Cc1cccc(F)c1 was read as IL-1B inflam inh inconclusive, DT40 TDP1 CPT 16µM*, HepG2 tox 9%, DT40 TDP1 no CPT inconclusive and TGFb inhibitor inconclusive.
For CSc1ccc(NC(=O)NCCCN2CCC(Cc3ccccc3)CC2)cc1 the results were IL-1B inflam inh -54*, DT40 TDP1 CPT inconclusive, HepG2 tox -104%, DT40 TDP1 no CPT 23µM* and TGFb inhibitor inconclusive.
Screening O=S1(=O)CCO[C@H]2CCCC[C@@H]2N1Cc1ccccc1Br returned DT40 TDP1 CPT inconclusive, HepG2 tox -3%, DT40 TDP1 no CPT inconclusive and TGFb inhibitor 3%.
For CCOC(=O)c1scc(-c2ccc(C)cc2)c1S(=O)(=O)Nc1ccc(OC)c(Cl)c1 the results were DT40 TDP1 CPT 16µM*, HepG2 tox -35%, DT40 TDP1 no CPT 15µM*, TDP1 inh -1% and TGFb inhibitor inconclusive.
Screening N#C/C(=C\c1cccnc1)c1ccccc1[N+](=O)[O-] returned IL-1B inflam inh -92*, DT40 TDP1 CPT -3%, HepG2 tox 4%, DT40 TDP1 no CPT inconclusive, TDP1 inh 0% and TGFb inhibitor inconclusive.
Screening CCOC(=O)c1ccccc1NC(=O)CN1CCCN(Cc2cccc(Cl)c2)S1(=O)=O returned DT40 TDP1 CPT inconclusive, HepG2 tox -4%, DT40 TDP1 no CPT inconclusive, TDP1 inh 0% and TGFb inhibitor -6%.
Screening COc1ccccc1Nc1nc(C)c(C(=O)Nc2ccccc2)s1 returned IL-1B inflam inh -53*, DT40 TDP1 CPT 15µM*, HepG2 tox -19%, DT40 TDP1 no CPT inconclusive, TDP1 inh -5% and TGFb inhibitor 6%.
`COc1ccccc1N1CCN(C(c2ccccc2)c2nnnn2Cc2ccccc2)CC1` (centres undefined) gave DT40 TDP1 CPT 14µM*, HepG2 tox -33%, DT40 TDP1 no CPT 16µM* and TGFb inhibitor -17%.
For N#CCc1c(C#N)c(N)nc(N2CCN(C=O)CC2)c1C#N the results were IL-1B inflam inh 2, DT40 TDP1 CPT -3%, HepG2 tox 6%, DT40 TDP1 no CPT 11%, TDP1 inh 2% and TGFb inhibitor -3%.
For Cc1ccc(Cn2c(C(C)Nc3nc(-c4ccc(C)cc4)cs3)nc3cc(Cl)c(Cl)cc32)cc1 (centres undefined) the results were IL-1B inflam inh -2, DT40 TDP1 CPT inconclusive, HepG2 tox -21%, DT40 TDP1 no CPT -15% and TGFb inhibitor -1%.
For Cc1cccc(N(C)c2ccc3cc(S(=O)(=O)N4CCCC4)ccc3n2)c1 the results were IL-1B inflam inh -12, DT40 TDP1 CPT 16µM*!, HepG2 tox -26%, DT40 TDP1 no CPT 16µM*, TDP1 inh -17% and TGFb inhibitor inconclusive.
CCN(CC)S(=O)(=O)c1cc(NC(=O)CNc2cccc(S(=O)(=O)N3CCOCC3)c2)ccc1C was read as IL-1B inflam inh -10, DT40 TDP1 CPT 5.2µM*, HepG2 tox -5%, DT40 TDP1 no CPT 2.1µM*, TDP1 inh -8%[0.505 µM] and TGFb inhibitor inconclusive.
`Cc1c(C)c2cccnc2c2ncccc12` gave IL-1B inflam inh -4, DT40 TDP1 CPT 1.8µM*, HepG2 tox -35%, DT40 TDP1 no CPT 1.5µM*, TDP1 inh -1% and TGFb inhibitor 10µM*.
Cc1ccccc1CNC(=O)c1ccc(-n2c(C)cc3c2CCCC3)cc1 was read as DT40 TDP1 CPT inconclusive, HepG2 tox -5%, DT40 TDP1 no CPT inconclusive, TDP1 inh 5% and TGFb inhibitor 4%.
Screening O=C(O)C1C2CCCCC2=C2CCCCC2C1C(=O)c1ccccc1 (centres undefined) returned IL-1B inflam inh 14, DT40 TDP1 CPT 0%, HepG2 tox -58%, DT40 TDP1 no CPT 24%, TDP1 inh 1% and TGFb inhibitor -8%.
Screening CN(Cc1ccccc1)C(=O)C1CCCN(Cc2ccc(Cl)cc2)C1 (centres undefined) returned IL-1B inflam inh inconclusive, DT40 TDP1 CPT -95%, HepG2 tox -10%, DT40 TDP1 no CPT 26µM*, TDP1 inh -4% and TGFb inhibitor 0%.
For COCCN=c1scc(-c2ccco2)n1/N=C/c1ccc(O)c(O)c1O the results were IL-1B inflam inh 33, DT40 TDP1 CPT inconclusive, HepG2 tox 4%, DT40 TDP1 no CPT inconclusive, TDP1 inh -1% and TGFb inhibitor 11%.
`Cc1sc2nc(SCC(=O)NCCO)n(-c3ccccc3)c(=O)c2c1C` gave IL-1B inflam inh 5, DT40 TDP1 CPT -7%, HepG2 tox 5%, DT40 TDP1 no CPT -26%, TDP1 inh 4% and TGFb inhibitor 27%.
`CCCCCn1c2c(c(=N)c3ccccc31)CCC2` gave IL-1B inflam inh inconclusive, DT40 TDP1 CPT 1.8µM*, HepG2 tox -51%, DT40 TDP1 no CPT 1.5µM*, TDP1 inh 1% and TGFb inhibitor inconclusive.
`CC(=O)Nc1ccc(S(=O)(=O)NCCC(=O)OCC(=O)NNC(=O)c2ccccc2)cc1` gave IL-1B inflam inh 0, DT40 TDP1 CPT 16%, HepG2 tox -2%, DT40 TDP1 no CPT -7%, TDP1 inh 0% and TGFb inhibitor -12%.

Screening results (PubChem BioAssay)
